# The whole screen tested about 2,000 compounds, of which about 45 (2%) were called active. Many of the other results were omitted from the sample, so actives are more common in it than they were. A number with no mark means an inactive call.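 How the source made its calls: active means inhibition above the mean of all tested compounds plus 3 SD (cut at about 49% in these data); inactive means the rest.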
# Target: Perilipin-5 (Homo sapiens) + 1-acylglycerol-3-phosphate O-acyltransferase ABHD5 (Homo sapiens) (UniProt Q00G26+Q8WTS1)
# Sequence (Q00G26 whole entry, looked up): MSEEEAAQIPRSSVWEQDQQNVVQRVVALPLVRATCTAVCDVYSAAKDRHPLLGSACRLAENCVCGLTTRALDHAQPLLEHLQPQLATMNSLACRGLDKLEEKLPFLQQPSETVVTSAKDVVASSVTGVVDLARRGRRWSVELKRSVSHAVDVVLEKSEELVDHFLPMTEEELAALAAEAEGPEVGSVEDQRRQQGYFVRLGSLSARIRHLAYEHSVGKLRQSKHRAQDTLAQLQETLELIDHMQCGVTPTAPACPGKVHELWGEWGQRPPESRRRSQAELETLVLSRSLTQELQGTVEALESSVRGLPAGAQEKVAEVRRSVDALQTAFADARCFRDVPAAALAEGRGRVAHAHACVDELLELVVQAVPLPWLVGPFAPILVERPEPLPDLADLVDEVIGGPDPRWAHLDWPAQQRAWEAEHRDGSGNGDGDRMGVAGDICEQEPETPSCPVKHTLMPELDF
# Sequence (Q8WTS1 whole entry, looked up): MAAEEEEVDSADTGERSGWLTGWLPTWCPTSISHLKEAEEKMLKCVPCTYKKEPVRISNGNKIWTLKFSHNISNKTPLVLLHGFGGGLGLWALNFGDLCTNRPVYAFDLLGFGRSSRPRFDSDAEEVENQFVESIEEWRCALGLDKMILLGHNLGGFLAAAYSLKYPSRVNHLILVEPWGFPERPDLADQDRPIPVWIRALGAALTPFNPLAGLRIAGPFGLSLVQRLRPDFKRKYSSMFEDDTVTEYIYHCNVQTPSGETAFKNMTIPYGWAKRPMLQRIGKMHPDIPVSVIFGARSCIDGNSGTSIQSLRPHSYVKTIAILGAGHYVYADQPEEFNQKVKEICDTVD
# Test: ABHD5-PLIN5 interaction inhibitors, pilot screen, cell lysate, split luciferase complementation, luminescence, NIH validation set (AID 493035);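 further: 0% = DMSO only wells while the 100% control is not stated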
# Conditions: split G. princeps luciferase complementation, lysates, 4 h; at 7.9 µM, active compounds read high
row,Structure (SMILES),inhibition
1,S=C(NCc1ccccc1)NCc1cccc(CNC(=S)NCc2ccccc2)c1,10.2%
2,COc1ccc2cc[nH]c2c1,5.24%
3,CCCCNC(=O)NS(=O)(=O)c1ccc(C)cc1,-4.64%
4,COC(=O)c1cc(-c2ccc(C)o2)nc2ccccc12,72.8% (active)
5,C/C(=N\NC(=O)c1ccccc1[N+](=O)[O-])c1ccc(Br)s1,-7.54%
6,Cc1ccc(S(=O)(=O)Nc2ccc(S(=O)(=O)Nc3cc(C)nc(C)n3)cc2)cc1,4.03%
7,O=C(NCc1ccc(N2CCCC2=O)cc1)c1ccc(F)cc1,7.2%
8,COCCCN1C(=O)/C(=C\c2cccs2)C(C(=O)OC)=C1C,0.91%
9,O=C1N[C@@H](Cc2cnc[nH]2)C(=O)N2CCC[C@@H]12,-13.3%
10,COc1ccc2oc(=O)c(C(=O)Nc3ccccc3-c3ccccc3)cc2c1,-5.51%
11,COCCOC(=O)C1=C(N)OC2=C(C(=O)CCC2)C1c1cccnc1 (stereo unspecified),0.01%
12,COc1ccc(C(=O)/C=C/c2ccc(OC(=O)c3cc(OC)c(OC)c(OC)c3)cc2)cc1,40.8%
13,Cc1ccc(C2=NOC(=O)/C2=C\C=C\c2ccccc2)cc1,94.4% (active)
14,CC(C)(C)C(=O)N1CCCC1C(=O)O (stereo unspecified),-7.48%
15,CCCOc1ccc(-c2cc(C(=O)NCC3CCCO3)c3ccccc3n2)cc1 (stereo unspecified),-0.81%
16,CC(C)C12CN3CC(C(C)C)(CN(C1)C3c1ccccc1O)C2=O (stereo unspecified),0.76%
17,COc1cc(/C=C/C(=O)CC(=O)/C=C/c2ccc(O)c(OC)c2)ccc1O,47.6%
18,O=C(O)C1Cc2ccccc2CN1S(=O)(=O)c1ccccc1 (stereo unspecified),3.15%
19,COc1ccc(/C=C/C(=O)c2cc3cccc(OC)c3oc2=O)cc1,69.5% (active)
20,CC1(c2ccccc2)CC(C)(C)N2C(=O)C(=O)c3cccc1c32 (stereo unspecified),59.8% (active)
21,Cc1ccc(S(=O)(=O)N[C@@H](Cc2ccccc2)C(=O)CCl)cc1,84.4% (active)

row,Structure (SMILES),inhibition
1,CN1/C(=C\C=Nc2ccccc2)C(C)(C)c2ccccc21,14.1%
2,O=C(O)c1cc(-c2ccccc2)nc2ccccc12,-2.12%
3,CC(=O)OC(CC(=O)O)C[N+](C)(C)C (stereo unspecified),-14.8%
4,CCN1/C(=C/C=C/C=C/c2sc3ccccc3[n+]2CC)Sc2ccccc21,70.5% (active)
5,CC(C)=CC/C=C1\CCC(C(=O)O)C(C(=O)O)C1 (stereo unspecified),1.14%
6,CCOC(=O)C(=O)N1CCN(c2ccccc2OC)CC1,-5.55%
7,CCn1cc(CN2N=C(C)CC2c2ccccc2)c(C)n1 (stereo unspecified),2.34%
8,O=C(O)/C=C/c1cccc(OCc2ccccc2)c1,-15.3%
9,CC(C)[C@H](NC(=O)[C@@H]1CSCN1C(=O)OC(C)(C)C)C(=O)NCC1CCC(C(=O)O)CC1 (stereo partly specified),-18.6%
10,CC(C)C[C@H](NC(=O)[C@@H]1Cc2ccccc2CN1C(=O)OC(C)(C)C)C(=O)NCC1CCC(C(=O)O)CC1 (stereo partly specified),-1.68%
11,COc1cccc(/C=C/C(=O)c2c(O)cc(C)oc2=O)c1O,44.4%
12,O=C1C2C3C=CC(C4CC34)C2C(=O)N1/N=C/c1ccc(-c2ccc([N+](=O)[O-])cc2)o1 (stereo unspecified),-2%
13,O=C(O)C1CCN(C(=O)COc2ccc3c4c(c(=O)oc3c2)CCC4)CC1,-5.81%
14,CC(C)(C)N1NC2(CCCCC2)NC1=S,6.12%
15,COc1ccc(C(=O)/C=C/c2cc(C(=O)O)cc3c2OCOC3)c(O)c1,70.3% (active)
16,CCc1ccc(/C=C2\Oc3cc(OC(=O)N4CCOCC4)ccc3C2=O)cc1,17.7%
17,CCOc1ccc(N2C(=O)CNC2=S)cc1,-13.8%
18,COc1ccccc1-c1c(C(F)(F)F)oc2cc(OC(=O)c3ccc([N+](=O)[O-])cc3)ccc2c1=O,29.5%
19,COc1ccc(NC(=O)CC2C(=O)N(C)C(=S)N2Cc2ccncc2)cc1 (stereo unspecified),-3.37%
20,O=C(Nc1cccc(C(=O)O)c1)/C(=C\c1ccccc1)NC(=O)c1ccccc1,-2.05%

# — PubChem BioAssay AID493035 (The Scripps Research Institute Molecular Screening Center, 2011)
